Records with an inconclusive call do not appear. Some compounds were tested as several samples or in several runs, with calls that do not always agree. Active and inactive are the calls of the source. Unless noted, calls follow the shape of the full dose curve.

Test [1] can be described thus: Nuclear factor erythroid 2-related factor 2/antioxidant responsive element (Nrf2/ARE) small molecule agonists: qHTS cell viability counter screen in human keratinocytes (AID 1919968; active = well fitted curve in the direction sought with a large enough effect in the repeat runs; an effect the other way counts as inactive or inconclusive; also: nearly all actives have a fitted effect of over 55% in size; also: potency is read from the fitted curve at half-maximal effect). Put shortly:
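Seed 1,500 KeratinoSens cells per well, then incubate 5 h at 37 C/5% CO2. Add compounds in DMSO and incubate 23 h. Add CellTiter-Fluor, wait 1 h and read fluorescence.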

Test [2] can be described thus: Nuclear factor erythroid 2-related factor 2/antioxidant responsive element (Nrf2/ARE) small molecule agonists: luciferase reporter gene qHTS assay in human keratinocytes (AID 1919969). Also: nearly all actives have a fitted effect of over 35% in size. On the technique in general: Reporter assays use an easily measured gene product as a stand-in for the process of interest.
Test [3] deals with Gonadotropin-releasing hormone receptor (Homo sapiens) (UniProt P30968). Briefly: Human gonadotropin-releasing hormone receptor (GnRHR) small molecule agonists, calcium flux assay in GnRHR-HEK293 cells (AID 1920063). Also: nearly all actives have a fitted effect of over 35% in size. Put shortly:
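Cells: HEK293 stably expressing human GnRHR. Steps: overnight (18 h) culture, 1 h calcium dye loading at 37 C, compound addition, kinetic fluorescence read at 480/540 nm. Each compound tested at 15 concentrations in triplicate.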
In general terms: A change in cytosolic calcium serves as a functional read-out for many receptors and channels.

The target of test [4] is KiSS-1 receptor (Homo sapiens) (UniProt Q969F8). Kind of test: Human kisspeptin (KISS1R) small molecule agonists, calcium flux assay in KISS1R-HEK293 cells (AID 1920064; active = well fitted curve in the direction sought with a large enough effect in the repeat runs; an effect the other way counts as inactive or inconclusive). Put shortly:
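Cells plated and incubated 18 h; dye added, 1 h at 37 C; compounds in DMSO pinned in; signal read at 480/540 nm every second for 3 min. Each compound tested at 15 concentrations in triplicate.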

A short description of test [5]: G protein-coupled receptor (GPCR) small molecule agonists, calcium flux assay: HEK293 wild type cell line counter screen (AID 1920065). Put shortly:
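Counter-screen of the Tox21 10K library for non-specific calcium release: dye-loaded cells received compounds in DMSO and were monitored by kinetic fluorescence (480/540 nm, 3 min). Fifteen concentrations, run in triplicate.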

Test [6] can be described thus: p53 small molecule agonists, cell-based qHTS assay with human liver microsomes (AID 1963577).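 Also: p53 response element beta-lactamase reporter cells with liver microsomes plus NADPH.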 Put shortly: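 p53RE-bla cells; 5 h settle, 37 C/5% CO2; cpd + HLM 0.5 mg/mL + NADPH 0.5 mg/mL (final); 16 h 37 C; LiveBLAzer 2 h RT dark; fluorescence readout.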
(In general: In qHTS, concentration-response curves come from the screen itself.)

Test [7] is described as follows: p53 small molecule agonists, cell-based qHTS assay with rat liver microsomes (AID 1963578). Put shortly: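 Rat liver microsome activation: microsomes 0.5 mg/mL, NADPH 0.5 mg/mL final; p53RE-bla cells, 16 h 37 C; LiveBLAzer readout, 2 h RT dark.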
Test [8] in a line: p53 small molecule agonists, cell-based qHTS assay with human liver microsomes: qHTS cell viability counter screen (AID 1963579). Also: nearly all actives have a fitted effect of over 45% in size. Put shortly:
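Luminescent CellTiter-Glo read-out, 30 min at room temperature, gauged cytotoxicity in p53RE-bla cells exposed 16 h at 37 C to DMSO-dissolved compounds with metabolic activation by human liver microsomes and NADPH, each 0.5 mg/mL final.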

Test [9] can be described thus: p53 small molecule agonists, cell-based qHTS assay with rat liver microsomes: qHTS cell viability counter screen (AID 1963580). Also: nearly all actives have a fitted effect of over 45% in size. Also: potency is read from the fitted curve at half-maximal effect. Put shortly:
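p53RE-bla HCT-116 cells were exposed 16 h at 37 C to compounds with rat liver microsomes (0.5 mg/mL) and NADPH (0.5 mg/mL). Viability was measured in the same wells as ATP content by CellTiter-Glo luminescence.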

Test [10] in a line: p53 small molecule agonists, cell-based qHTS assay: qHTS cell viability counter screen (AID 1963581). Also: nearly all actives have a fitted effect of over 45% in size. An outline of the steps: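 Cells: HCT-116 with p53 response element-driven beta-lactamase. Treatment: 16 h, 37 C, compounds in DMSO. Read: CellTiter-Glo luminescence after 30 min RT.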
Test [11] can be described thus: p53 small molecule agonists, cell-based qHTS assay (AID 1963582; active = well fitted activation curve with a large enough effect in the signal ratio in the repeat runs, not every such curve was filed as active; the % refers to the signal ratio). An outline of the steps:
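Quantitative HTS in p53RE-bla cells: after a 5 h settling period, compounds delivered in DMSO were left on cells for 16 h at 37 C, and reporter induction was measured as fluorescence following 2 h substrate loading.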

For test [12], the target named is 5-hydroxytryptamine receptor 2A (Homo sapiens) (UniProt P28223). Briefly: 5-hydroxytryptamine receptor 2A (HTR2A) small molecule antagonists, cell-based qHTS assay (AID 1963586). Also: nearly all actives have a fitted effect of over 45% in size. Put shortly:
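Antagonist-mode intracellular calcium assay: DOI (4 nM) added after 5 min compound pre-incubation at room temperature to dye-loaded HTR2A-CHO cells. Fluorescence followed for 3 min, sampled every second.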

For test [13] the target is unchanged. Kind of test: 5-hydroxytryptamine receptor 2A (HTR2A) small molecule agonists, cell-based qHTS assay (AID 1963587). Also: nearly all actives have a fitted effect of over 30% in size. An outline of the steps:
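CHO cells stably expressing human HTR2A, plated 18 h, loaded with calcium dye 1 h at 37 C. Agonist mode: compounds added and intracellular calcium fluorescence recorded kinetically for 2 min at 1 sec intervals.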

In test [14] the target is Muscarinic acetylcholine receptor M1 (Homo sapiens) (UniProt P11229). Kind of test: Cholinergic receptor muscarinic 1 (CHRM1) small molecule antagonists, cell-based qHTS assay (AID 1963588). Also: nearly all actives have a fitted effect of over 40% in size. An outline of the steps: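 CHRM1-CHO calcium-flux assay, antagonist mode. Cells were seeded 18 h, dye-loaded 1 h at 37 C and given compound for 5 min at RT, then acetylcholine was added at 50nM. FDSS fluorescence was read 3 min; 15 concentrations, three runs.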
Sequence of Muscarinic acetylcholine receptor M1 (Homo sapiens) (P11229 whole entry, looked up): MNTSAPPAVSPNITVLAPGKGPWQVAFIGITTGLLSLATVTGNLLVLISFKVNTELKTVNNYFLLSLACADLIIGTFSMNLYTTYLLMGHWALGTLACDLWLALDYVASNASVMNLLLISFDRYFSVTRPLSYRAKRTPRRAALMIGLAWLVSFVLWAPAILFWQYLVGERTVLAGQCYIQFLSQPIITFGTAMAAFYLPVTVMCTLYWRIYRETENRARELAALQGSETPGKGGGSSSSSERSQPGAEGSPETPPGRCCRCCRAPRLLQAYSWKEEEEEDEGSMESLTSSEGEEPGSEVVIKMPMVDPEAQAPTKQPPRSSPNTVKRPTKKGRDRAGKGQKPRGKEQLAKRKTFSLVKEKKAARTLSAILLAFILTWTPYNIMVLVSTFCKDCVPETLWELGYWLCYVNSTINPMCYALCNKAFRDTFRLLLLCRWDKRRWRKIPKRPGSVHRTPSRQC

For test [15] the target is unchanged. Briefly: Cholinergic receptor muscarinic 1 (CHRM1) small molecule agonists, cell-based qHTS assay (AID 1963589). Also: nearly all actives have a fitted effect of over 35% in size. An outline of the steps: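 Agonist-mode qHTS in CHO cells stably carrying human muscarinic M1. Intracellular calcium is tracked by fluorescence every second after compound transfer; each compound runs at 15 concentrations in three independent runs.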

Test [16] can be described thus: cAMP Responsive Elements (CRE) small molecule agonists, cell-based qHTS assay (AID 1963590). Put shortly:
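Agonist mode qHTS in CRE-bla HEK 293T cells: compounds dosed from DMSO for 3 h at 37 C/5% CO2, followed by LiveBLAzer B/G FRET substrate for 2 h at room temperature.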

Test [17] is described as follows: cAMP Responsive Elements (CRE) small molecule antagonists, cell-based qHTS assay (AID 1963591; active = well fitted inhibition curve with a large enough effect in the signal ratio in the repeat runs, not every such curve was filed as active; the % refers to the signal ratio). An outline of the steps: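 Antagonist mode: test compounds are co-incubated with the adenylyl cyclase activator NKH477 (0.25 uM final) on CRE-bla HEK293T cells for 3 h at 37 °C, followed by LiveBLAzer substrate loading.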
Test [18] addresses Beta-2 adrenergic receptor (Homo sapiens) (UniProt P07550). Kind of test: Adrenergic beta2 receptor (ADRB2) small molecule antagonists, cell-based qHTS assay (AID 1963592). Also: series mostly up to about 92 µM; nearly all actives have a fitted effect of over 50% in size. An outline of the steps: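 Cells (CHO, stable ADRB2 overexpression) incubated 18-20hr at 37C; compounds added from DMSO; agonist mix (1nM isoproterenol, 100uM IBMX, 25uM Ro-20-1724) added; 0.5hr RT; d2-cAMP and anti-cAMP-cryptate added; 1hr RT; 665/615 nm read.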

The target in test [19] is D(2) dopamine receptor (Homo sapiens) (UniProt P14416). Kind of test: Dopamine D2 receptor (DRD2) small molecule agonists, cell-based qHTS assay (AID 1963594). Also: nearly all actives have a fitted effect of over 35% in size. Put shortly:
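HEK293 cells stably expressing human DRD2, pre-treated with PDE inhibitor Ro20-1724 (0.1 mM final) and compound 10 min at room temperature, then stimulated with NKH477 (200nM […]) for 30 min. cAMP read by HTRF (665/620 nm).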

Test [20] shares this target. Briefly: Dopamine D2 receptor (DRD2) small molecule antagonists, cell-based qHTS assay (AID 1963595; active = well fitted inhibition curve with a large enough effect in the signal ratio in the repeat runs, with a control signal flat; the % refers to the signal ratio). An outline of the steps: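 HEK293 cells stably expressing DRD2 were preincubated with 0.1 mM Ro20-1724, then with compound for 10 min at room temperature. Cells were stimulated with 200 nM NKH477 plus 12 nM quinpirole for 30 min, and cAMP was read by HTRF.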

Sequence of 5-hydroxytryptamine receptor 2A (Homo sapiens) (P28223 whole entry, looked up): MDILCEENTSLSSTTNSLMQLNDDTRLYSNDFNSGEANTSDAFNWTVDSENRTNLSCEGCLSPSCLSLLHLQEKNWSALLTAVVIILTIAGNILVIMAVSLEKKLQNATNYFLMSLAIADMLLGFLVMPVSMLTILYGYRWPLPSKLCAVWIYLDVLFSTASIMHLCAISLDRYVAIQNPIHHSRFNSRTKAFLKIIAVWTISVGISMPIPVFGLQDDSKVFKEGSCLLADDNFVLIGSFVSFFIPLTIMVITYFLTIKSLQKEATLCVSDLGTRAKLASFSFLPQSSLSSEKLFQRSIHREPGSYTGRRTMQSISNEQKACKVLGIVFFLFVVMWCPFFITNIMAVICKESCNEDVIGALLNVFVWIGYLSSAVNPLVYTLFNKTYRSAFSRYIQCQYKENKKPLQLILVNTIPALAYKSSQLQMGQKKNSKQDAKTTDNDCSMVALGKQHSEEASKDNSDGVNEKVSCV
Sequence of KiSS-1 receptor (Homo sapiens) (Q969F8 whole entry, looked up): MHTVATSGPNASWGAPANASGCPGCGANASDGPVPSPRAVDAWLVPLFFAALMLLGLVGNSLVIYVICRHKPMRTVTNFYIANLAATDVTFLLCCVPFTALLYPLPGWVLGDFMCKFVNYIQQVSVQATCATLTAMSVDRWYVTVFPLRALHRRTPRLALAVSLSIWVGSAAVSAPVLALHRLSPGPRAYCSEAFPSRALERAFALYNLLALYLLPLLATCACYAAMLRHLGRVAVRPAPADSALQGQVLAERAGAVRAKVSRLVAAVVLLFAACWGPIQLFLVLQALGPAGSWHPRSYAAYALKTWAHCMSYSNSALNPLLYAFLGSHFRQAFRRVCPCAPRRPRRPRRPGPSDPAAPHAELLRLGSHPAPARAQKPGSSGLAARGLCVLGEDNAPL
Sequence of Beta-2 adrenergic receptor (Homo sapiens) (P07550 whole entry, looked up): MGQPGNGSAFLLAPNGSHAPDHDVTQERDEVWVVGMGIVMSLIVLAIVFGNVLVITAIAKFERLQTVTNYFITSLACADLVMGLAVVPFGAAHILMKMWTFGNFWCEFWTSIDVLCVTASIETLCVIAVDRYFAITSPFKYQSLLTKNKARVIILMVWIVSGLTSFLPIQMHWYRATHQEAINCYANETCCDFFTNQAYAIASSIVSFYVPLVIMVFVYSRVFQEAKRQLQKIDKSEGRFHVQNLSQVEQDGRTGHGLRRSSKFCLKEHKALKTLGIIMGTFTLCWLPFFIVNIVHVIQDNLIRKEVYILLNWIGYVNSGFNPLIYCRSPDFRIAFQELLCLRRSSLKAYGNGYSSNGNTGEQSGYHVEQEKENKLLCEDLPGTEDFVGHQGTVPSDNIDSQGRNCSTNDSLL
Sequence of D(2) dopamine receptor (Homo sapiens) (P14416 whole entry, looked up): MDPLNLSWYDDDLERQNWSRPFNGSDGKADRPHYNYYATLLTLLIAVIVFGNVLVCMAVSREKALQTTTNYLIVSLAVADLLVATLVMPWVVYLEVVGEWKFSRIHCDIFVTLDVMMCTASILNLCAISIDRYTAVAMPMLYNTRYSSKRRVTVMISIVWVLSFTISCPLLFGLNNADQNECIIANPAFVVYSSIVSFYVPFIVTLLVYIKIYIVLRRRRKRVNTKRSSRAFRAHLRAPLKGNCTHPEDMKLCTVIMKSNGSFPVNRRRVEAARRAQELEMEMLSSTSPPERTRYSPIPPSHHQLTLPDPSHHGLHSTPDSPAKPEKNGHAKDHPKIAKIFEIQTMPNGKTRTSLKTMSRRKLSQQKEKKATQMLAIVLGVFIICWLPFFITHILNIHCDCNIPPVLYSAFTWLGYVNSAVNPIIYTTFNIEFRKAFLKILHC
Sequence of Gonadotropin-releasing hormone receptor (Homo sapiens) (P30968 whole entry, looked up): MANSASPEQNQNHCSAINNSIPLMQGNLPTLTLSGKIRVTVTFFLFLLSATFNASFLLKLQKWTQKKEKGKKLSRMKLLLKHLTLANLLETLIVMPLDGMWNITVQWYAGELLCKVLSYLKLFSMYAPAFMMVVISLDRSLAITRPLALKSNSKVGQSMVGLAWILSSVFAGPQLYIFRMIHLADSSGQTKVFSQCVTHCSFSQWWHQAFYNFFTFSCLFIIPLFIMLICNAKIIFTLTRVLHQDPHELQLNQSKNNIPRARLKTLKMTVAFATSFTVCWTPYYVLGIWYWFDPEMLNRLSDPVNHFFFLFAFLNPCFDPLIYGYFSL

In the case of `ClC1=C(Cl)[C@]2(Cl)[C@@H]3[C@@H](Cl)[C@H](Cl)C[C@@H]3[C@@]1(Cl)C2(Cl)Cl`, the Potency entry in [1], in test [2], in test [3], in test [4], in test [5] and in test [6] was “inactive” in each case. The Potency result in test [7], in [8], in [9], in test [10], in test [11] and in test [12] was “inactive” throughout. In addition, the Potency entry in test [13], in [14], in test [15], in [16], in test [17] and in [18] was “inactive” in each case. For the same molecule, the Potency entry in [19] and in test [20] was “inactive” in each case.

`CC(C)(Cl)Cl`: the Potency result in test [1], in test [2], in [3], in test [4], in test [5] and in test [6] was “inactive” throughout. Also, the Potency entry in test [7], in [8], in [9], in [10], in test [11] and in test [12] was “inactive” in each case. Moreover, the Potency result in test [13], in test [14], in test [15], in test [16], in [17] and in test [18] was “inactive” each time. Further, the Potency entry in [19] was “inactive”.

For the molecule `O=C(NCO)NCO`, the Potency entry in [1], in [2], in test [3], in test [4], in [5] and in test [6] was “inactive” throughout. Also, the Potency result in test [7], in test [8], in test [9], in [10], in test [11] and in test [12] was “inactive” throughout. Also, the Potency entry in test [13], in test [14], in [15], in test [16], in test [17] and in test [18] was “inactive” in each case. In addition, the Potency entry in test [19] and in [20] was “inactive” throughout.

With `CCCCCCCCCCCCCCCl`, the Potency result in test [1], in test [2], in test [3], in test [4], in test [5] and in test [6] was “inactive” in each case. Moreover, the Potency entry in [7], in [8], in [9], in test [10], in [11] and in test [12] was “inactive” in each case. Also, the Potency entry in [13], in test [14], in [15], in [16], in test [17] and in [18] was “inactive” throughout. Moreover, the Potency entry in [19] and in [20] was “inactive” each time.

As to `COc1ccc(C(O)(c2cncnc2)C2CC2)cc1` (stereo unspecified), the Potency entry in test [1], in test [2], in test [3], in test [4], in [5] and in test [6] was “inactive” each time. Further, the Potency entry in test [7], in test [8], in test [9], in test [10], in test [11] and in test [12] was “inactive” in each case. In addition, the Potency entry in [13], in [14], in [15], in test [16], in test [17] and in test [18] was “inactive” each time. Moreover, the Potency result in test [19] and in test [20] was “inactive” each time.

Regarding `CCC[N+](=O)[O-]`, the Potency in test [1] is 2.68 µM (active) and inactive; in test [9], 44.9 µM (active) and inactive. For the same molecule, the Potency result in [2], in test [3], in test [4], in test [5], in test [6] and in test [7] was “inactive” throughout. Besides, the Potency result in [8], in [10], in [11], in test [12], in test [13] and in [14] was “inactive” throughout. Also, the Potency result in [15], in [16], in test [17], in test [18] and in test [20] was “inactive” each time.

For the molecule `CC(C)(O)C(Cl)(Cl)Cl`, the Potency result in test [1], in [2], in [3], in test [4], in test [5] and in test [6] was “inactive” in each case. The Potency result in [7], in test [8], in test [9], in test [10], in [11] and in test [12] was “inactive” in each case. Further, the Potency result in [13], in test [14], in [15], in test [16], in test [17] and in test [18] was “inactive” each time. Moreover, in test [19], the Potency result was “inactive”.

For the molecule `ClCC1CO1` (stereo unspecified), the Potency entry in test [1], in test [2], in test [3], in test [4], in [5] and in test [6] was “inactive” throughout. Moreover, the Potency result in [7], in test [8], in [9], in test [10], in test [11] and in [12] was “inactive” in each case. The Potency result in test [13], in test [14], in test [15], in test [16], in [17] and in test [18] was “inactive” throughout. In addition, the Potency result in test [20] is “inactive”.

(Values after PubChem BioAssay (Tox21).)
